Experimental data reported in PubChem BioAssay AID1159580 (chemical genetic matrix, 2015).
Where “and” joins values, the source holds several entries; their conditions need not be identical. Equal entries are not always repeated. Out of some 5,500 compounds screened, about 2,000 (36%) were called active. Inconclusive results (about 18%) are left out. No stated cut-off is given here; in the data, active means normalized growth mostly below about 0.91 (no sharp cut-off); inconclusive means no clear call, values can overlap the other calls; inactive means mostly above about 0.92. The list shows a part of the results.

Test: chemical genetic growth profiling, strain panel (AID 1159580);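 further: tested at 20 µM; growth read once vehicle control cultures reached saturation at 30 °C; 1 = growth at the plate median or of vehicle wells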
Conditions: S. cerevisiae deletion strains, growth OD

O=C(OC[C@H]1O[C@H](OC(=O)c2cc(O)c(O)c(OC(=O)c3cc(O)c(O)c(O)c3)c2)[C@H](OC(=O)c2cc(O)c(O)c(OC(=O)c3cc(O)c(O)c(O)c3)c2)[C@@H](OC(=O)c2cc(O)c(O)c(OC(=O)c3cc(O)c(O)c(O)c3)c2)[C@@H]1OC(=O)c1cc(O)c(O)c(OC(=O)c2cc(O)c(O)c(O)c2)c1)c1cc(O)c(O)c(OC(=O)c2cc(O)c(O)c(O)c2)c1
normalized growth (locus YAL013W, strain DEP1, stronger effect = lower value): 0.088 (active) | normalized growth (locus YAL021C, strain ccr4, stronger effect = lower value): 0.273 (active) | normalized growth (locus YAL026C, strain drs2, stronger effect = lower value): 0.572 (active) | normalized growth (locus YAL030W, strain snc1, stronger effect = lower value): 0.889 (active) | normalized growth (locus YBL061C, strain skt5, stronger effect = lower value): 0.68 (active) | normalized growth (locus YBR009C, strain hhf1, stronger effect = lower value): 0.788 (active) | normalized growth (locus YBR021W, strain FUR4, stronger effect = lower value): 0.148 (active) | normalized growth (locus YBR023C, strain chs3, stronger effect = lower value): 0.537 (active) | normalized growth (locus YBR171W, strain sec66, stronger effect = lower value): 0.931 (inactive) | normalized growth (locus YBR229C, strain ROT2, stronger effect = lower value): 0.0601 (active) | normalized growth (locus YBR231C, strain swc5, stronger effect = lower value): 0.581 (active) | normalized growth (locus YBR279W, strain paf1, stronger effect = lower value): 0.686 (active) | normalized growth (locus YCL011C, strain gbp2, stronger effect = lower value): 0.782 (active) | normalized growth (locus YCL016C, strain dcc1, stronger effect = lower value): 0.735 (active) | normalized growth (locus YCL029C, strain bik1, stronger effect = lower value): 0.0912 (active) | normalized growth (locus YCL061C, strain MRC1, stronger effect = lower value): 0.759 (active) | normalized growth (locus YCL069W, strain vba3, stronger effect = lower value): 0.8 (active) | normalized growth (locus YCR088W, strain abp1, stronger effect = lower value): 0.834 (active) | normalized growth (locus YDL005C, strain med2, stronger effect = lower value): 1.02 (inactive) | normalized growth (locus YDL035C, strain GPR1, stronger effect = lower value): 0.0826 (active) | normalized growth (locus YDL040C, strain nat1, stronger effect = lower value): 0.824 (active) | normalized growth (locus YDL074C, strain BRE1, stronger effect = lower value): 0.148 (active) | normalized growth (locus YDL101C, strain DUN1, stronger effect = lower value): 0.0829 (active) | normalized growth (locus YDL134C, strain PPH21, stronger effect = lower value): 0.0788 (active) | normalized growth (locus YDL185W, strain tfp1, stronger effect = lower value): 0.0903 (active) | normalized growth (locus YDL192W, strain arf1, stronger effect = lower value): 0.0892 (active) | normalized growth (locus YDR001C, strain nth1, stronger effect = lower value): 0.998 (inactive) | normalized growth (locus YDR069C, strain doa4, stronger effect = lower value): 0.524 (active) | normalized growth (locus YDR101C, strain arx1, stronger effect = lower value): 0.0922 (active) | normalized growth (locus YDR137W, strain rgp1, stronger effect = lower value): 0.327 (active) | normalized growth (locus YDR150W, strain NUM1, stronger effect = lower value): 0.0891 (active) | normalized growth (locus YDR159W, strain sac3, stronger effect = lower value): 0.66 (active) | normalized growth (locus YDR162C, strain NBP2, stronger effect = lower value): 0.079 (active) | normalized growth (locus YDR195W, strain ref2): 0.839 (active) | normalized growth (locus YDR297W, strain sur2, stronger effect = lower value): 0.823 (active) | normalized growth (locus YDR318W, strain mcm21, stronger effect = lower value): 0.0987 (active) | normalized growth (locus YDR334W, strain swr1, stronger effect = lower value): 0.632 (active) | normalized growth (locus YDR335W, strain msn5, stronger effect = lower value): 0.747 (active) | normalized growth (locus YDR388W, stronger effect = lower value): 0.0902 (active) | normalized growth (locus YDR392W, strain spt3, stronger effect = lower value): 0.742 (inactive) | normalized growth (locus YDR502C, strain sam2, stronger effect = lower value): 0.101 (active) | normalized growth (locus YEL003W, strain gim4, stronger effect = lower value): 0.748 (active) | normalized growth (locus YEL037C, strain rad23, stronger effect = lower value): 0.771 (active) | normalized growth (locus YEL061C, strain CIN8 (second series), stronger effect = lower value): 0.926 (inactive) | normalized growth (locus YEL061C, strain CIN8, stronger effect = lower value): 0.0806 (active) | normalized growth (locus YER015W, strain faa2, stronger effect = lower value): 0.531 (active) | normalized growth (locus YER016W, strain bim1, stronger effect = lower value): 0.8 (active) | normalized growth (locus YER110C, stronger effect = lower value): 0.111 (active) | normalized growth (locus YER111C, strain swi4, stronger effect = lower value): 0.404 (active) | normalized growth (locus YER155C, strain BEM2 (second series), stronger effect = lower value): 0.99 (inactive) | normalized growth (locus YER155C, strain BEM2, stronger effect = lower value): 0.112 (active) | normalized growth (locus YER167W, strain BCK2, stronger effect = lower value): 0.0894 (active) | normalized growth (locus YFR010W, strain ubp6, stronger effect = lower value): 0.701 (active) | normalized growth (locus YGL078C, strain dbp3, stronger effect = lower value): 0.0891 (active) | normalized growth (locus YGL086W, strain mad1, stronger effect = lower value): 0.0871 (active) | normalized growth (locus YGL167C, strain pmr1, stronger effect = lower value): 0.724 (active) | normalized growth (locus YGL173C, strain kem1, stronger effect = lower value): 0.54 (active) | normalized growth (locus YGL227W, strain vid30, stronger effect = lower value): 1 (inactive) | normalized growth (locus YGL240W, strain doc1, stronger effect = lower value): 0.979 (inactive) | normalized growth (locus YGL248W, strain PDE1, stronger effect = lower value): 0.0713 (active) | normalized growth (locus YGL253W, strain hxk2, stronger effect = lower value): 0.796 (active) | normalized growth (locus YGR078C, strain PAC10, stronger effect = lower value): 0.084 (active) | normalized growth (locus YGR135W, strain pre9, stronger effect = lower value): 0.0994 (active) | normalized growth (locus YGR229C, strain SMI1, stronger effect = lower value): 0.102 (active) | normalized growth (locus YGR252W, strain gcn5, stronger effect = lower value): 0.231 (active) | normalized growth (locus YHR013C, strain ard1, stronger effect = lower value): 0.597 (active) | normalized growth (locus YHR027C, strain rpn1, stronger effect = lower value): 0.455 (active) | normalized growth (locus YHR030C, strain SLT2, stronger effect = lower value): 0.0838 (active) and 1.05 (inactive) | normalized growth (locus YHR079C, strain IRE1 (second series), stronger effect = lower value): 0.0958 (active) | normalized growth (locus YHR079C, strain IRE1, stronger effect = lower value): 1.05 (inactive) | normalized growth (locus YHR094C, strain hxt1, stronger effect = lower value): 0.0909 (active) | normalized growth (locus YHR129C, strain ARP1, stronger effect = lower value): 0.105 (active) | normalized growth (locus YHR142W, strain chs7, stronger effect = lower value): 0.535 (active) | normalized growth (locus YHR200W, strain rpn10, stronger effect = lower value): 0.0922 (active) | normalized growth (locus YIL066C, strain RNR3, stronger effect = lower value): 0.0729 (active) | normalized growth (locus YIL073C, strain SPO22, stronger effect = lower value): 0.167 (active) | normalized growth (locus YIL125W, strain kgd1, stronger effect = lower value): 0.0846 (active) | normalized growth (locus YIR030C, strain dcg1, stronger effect = lower value): 0.0869 (active) | normalized growth (locus YJL092W, strain hpr5, stronger effect = lower value): 0.866 (active) | normalized growth (locus YJL095W, strain BCK1 (second series), stronger effect = lower value): 0.789 (active) | normalized growth (locus YJL095W, strain BCK1, stronger effect = lower value): 0.0975 (active) and 1.03 (inactive) | normalized growth (locus YJL115W, strain asf1, stronger effect = lower value): 0.979 (inactive) | normalized growth (locus YJL129C, strain trk1, stronger effect = lower value): 0.872 (inactive) | normalized growth (locus YJL134W, strain LCB3, stronger effect = lower value): 0.0741 (active) | normalized growth (locus YJL154C, strain vps35, stronger effect = lower value): 0.965 (inactive) | normalized growth (locus YJL164C, strain tpk1, stronger effect = lower value): 0.781 (active) | normalized growth (locus YJL166W, strain qcr8, stronger effect = lower value): 0.839 (active) | normalized growth (locus YJL168C, strain set2, stronger effect = lower value): 0.087 (active) | normalized growth (locus YJL187C, strain SWE1 (second series), stronger effect = lower value): 0.0725 (active) | normalized growth (locus YJR043C, strain POL32, stronger effect = lower value): 0.101 (active) | normalized growth (locus YJR066W, strain TOR1, stronger effect = lower value): 0.967 (inactive)
